Reference: the supplement of paper PMC8728848
Many of the other results were omitted from the sample, so the strongest signals are more common in it than they were.

Columns and labels:
Assay in all cases: glycan array binding signal (z-score within array); higher = stronger binding
Conditions in all cases: glycan notation: IUPAC condensed, linker removed; mutation: Q318A
[1] = biological target: GlcNAc(b1-6)Gal(b1-4)GlcNAc
Method in brief: (§1)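 Glycan array data were curated from 3228 arrays in the Consortium for Functional Glycomics database and kept only where the protein sequence was available. Glycan names were converted to IUPAC-condensed notation, and columns mapping to the same glycan were averaged. The binding signal is a within-array Z-score, averaged across arrays of the same protein sequence at different concentrations or buffers and across linkers. Negative Z-scores can be read as non-binding.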

Kdn(a2-3)Gal(b1-3)GalNAc = biological target: Kdn(a2-3)Gal(b1-3)GalNAc
Method in brief: as §1

[2] = biological target: Man(a1-3)[Man(a1-6)]Man(a1-6)[Man(a1-3)]Man
Method in brief: as §1

[3] = biological target: Neu5Ac(a2-3)Gal(b1-3)GalNAc(b1-4)Gal(b1-4)Glc
Method in brief: as §1

[4] = biological target: Neu5Ac(a2-3)Gal(b1-3)GlcNAc(b1-2)[Neu5Ac(a2-3)Gal(b1-3)GlcNAc(b1-4)]Man(a1-6)[Neu5Ac(a2-3)Gal(b1-3)GlcNAc(b1-2)Man(a1-3)]Man(b1-4)GlcNAc(b1-4)GlcNAc
Method in brief: as §1

[5] = biological target: Neu5Ac(a2-3)Gal(b1-4)GlcNAc
Method in brief: as §1

[6] = biological target: Neu5Ac(a2-3)Gal(b1-4)GlcNAc(b1-2)Man
Method in brief: as §1

[7] = biological target: Neu5Ac(a2-3)Gal(b1-4)GlcNAc(b1-3)[Neu5Ac(a2-3)Gal(b1-4)GlcNAc(b1-6)]GalNAc
Method in brief: as §1

[8] = biological target: Neu5Ac(a2-3)Gal(b1-4)GlcNAc(b1-6)[Gal(b1-3)]GalNAc
Method in brief: as §1

[9] = biological target: Neu5Ac(a2-3)Gal(b1-4)[Fuc(a1-3)]GlcNAc(b1-2)Man
Method in brief: as §1

[10] = biological target: Neu5Ac(a2-3)Gal(b1-4)[Fuc(a1-3)]GlcNAc(b1-6)[Neu5Ac(a2-3)Gal(b1-3)]GalNAc
Method in brief: as §1

[11] = biological target: Neu5Ac(a2-6)Gal(b1-4)GlcNAc(b1-2)Man(a1-3)[Gal(b1-4)GlcNAc(b1-2)Man(a1-6)]Man(b1-4)GlcNAc(b1-4)GlcNAc
Method in brief: as §1

[12] = biological target: Neu5Ac(a2-6)Gal(b1-4)GlcNAc(b1-2)Man(a1-3)[Man(a1-6)]Man(b1-4)GlcNAc(b1-4)GlcNAc
Method in brief: as §1

[13] = biological target: Neu5Ac(a2-6)Gal(b1-4)GlcNAc(b1-2)[Neu5Ac(a2-6)Gal(b1-4)GlcNAc(b1-4)]Man(a1-3)[GlcNAc(b1-4)][Neu5Ac(a2-6)Gal(b1-4)GlcNAc(b1-2)[Neu5Ac(a2-6)Gal(b1-4)GlcNAc(b1-6)]Man(a1-6)]Man(b1-4)GlcNAc(b1-4)GlcNAc
Method in brief: as §1

[14] = biological target: Neu5Ac(a2-6)Gal(b1-4)GlcNAc(b1-3)Gal(b1-4)GlcNAc
Method in brief: as §1

[15] = biological target: Neu5Ac(a2-6)GlcNAc(b1-4)GlcNAc(b1-4)GlcNAc
Method in brief: as §1

Neu5Gc(a2-6)GalNAc = biological target: Neu5Gc(a2-6)GalNAc
Method in brief: as §1

B1: SUN4 (Saccharomyces cerevisiae), P53616 (protein)
chain: MGSSHHHHHHSSGLVPRGSHNGSIYGDLADFSGPYEKFEDGTIPCGQFPSGQGVIPISWLDEGGWSGVENTDTSTGGSCKEGSYCSYACQPGMSKTQWPSDQPSDGRSIGGLLCKDGYLYRSNTDTDYLCEWGVDAAYVVSELSNDVAICRTDYPGTENMVIPTYVQAGDSLPLTVVDQDTYYTWQGLKTSAAYYVNNAGISVEDACVWGSSSSGVGNWAPLNFGAGSSDGVAYLSLIPNPNNGNALNFNVKIVAADDSSTVNGECIYENGSFSGGSDGCTVSVTAGKAKFVLYN
For B1, the “glycan array binding signal (z-score)” value [1] was -0.7, the “glycan array binding signal (z-score)” value (Kdn(a2-3)Gal(b1-3)GalNAc) was -0.503 and the “glycan array binding signal (z-score)” value [2] was 1.55. The “glycan array binding signal (z-score)” value [3] was 1.67, the “glycan array binding signal (z-score)” value [4] was 1.64 and the “glycan array binding signal (z-score)” value [5] was -0.355. The “glycan array binding signal (z-score)” value [6] was 0.689, the “glycan array binding signal (z-score)” value [7] was 2.5 and the “glycan array binding signal (z-score)” value [8] was -0.111. The “glycan array binding signal (z-score)” value [9] was -0.965, the “glycan array binding signal (z-score)” value [10] was 3.41 and the “glycan array binding signal (z-score)” value [11] was -0.494. The “glycan array binding signal (z-score)” value [12] was -1, the “glycan array binding signal (z-score)” value [13] was -0.64 and the “glycan array binding signal (z-score)” value [14] was -0.838. The “glycan array binding signal (z-score)” value [15] was -0.241 and the “glycan array binding signal (z-score)” value (Neu5Gc(a2-6)GalNAc) was -0.69.
